# About 410 targets per protein were measured; listed, in parts, are those with the strongest signals and a random draw of the rest.
# Experiments:
# Experiment in all cases: glycan array binding signal (z-score within array); higher = stronger binding
# Conditions in all cases: glycan notation: IUPAC condensed, linker removed
# [1] = target: GalNAc(b1-4)GlcNAc
# Outline: (§1)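 From the Consortium for Functional Glycomics database, 3228 arrays were curated, keeping only those whose protein sequence was available. Binding is given as a within-array Z-score averaged across arrays sharing a protein sequence and across linkers. Negative Z-scores can be read as non-binding.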
# [2] = target: GalNAc(b1-4)GlcNAc(b1-2)Man(a1-3)[GalNAc(b1-4)GlcNAc(b1-2)Man(a1-6)]Man(b1-4)GlcNAc(b1-4)GlcNAc
# Outline: as §1
# [3] = target: GalNAc4S6S(b1-4)GlcNAc
# Outline: as §1
# [4] = target: Glc(a1-6)Glc(a1-6)Glc(a1-6)Glc
# Outline: as §1
# [5] = target: GlcA(b1-3)GlcNAc
# Outline: as §1
# [6] = target: GlcNAc(b1-3)Gal(b1-4)GlcNAc(b1-2)Man(a1-3)[GlcNAc(b1-3)Gal(b1-4)GlcNAc(b1-2)Man(a1-6)]Man(b1-4)GlcNAc(b1-4)GlcNAc
# Outline: as §1
# [7] = target: GlcNAc(b1-3)Gal(b1-4)GlcNAc(b1-3)Gal(b1-4)GlcNAc(b1-3)Gal(b1-4)GlcNAc(b1-2)[GlcNAc(b1-3)Gal(b1-4)GlcNAc(b1-3)Gal(b1-4)GlcNAc(b1-3)Gal(b1-4)GlcNAc(b1-6)]Man(a1-6)[GlcNAc(b1-3)Gal(b1-4)GlcNAc(b1-3)Gal(b1-4)GlcNAc(b1-3)Gal(b1-4)GlcNAc(b1-2)Man(a1-3)]Man(b1-4)GlcNAc(b1-4)[Fuc(a1-6)]GlcNAc
# Outline: as §1
# [8] = target: GlcNAc(b1-6)Gal(b1-4)GlcNAc
# Outline: as §1
# [9] = target: Man(a1-3)[Man(a1-6)]Man(b1-4)GlcNAc(b1-4)GlcNAc
# Outline: as §1
# [10] = target: Man(a1-3)[Man(a1-6)]Man(b1-4)GlcNAc(b1-4)[Fuc(a1-6)]GlcNAc
# Outline: as §1
# [11] = target: MurNAc(b1-4)GlcNAc
# Outline: as §1
# [12] = target: Neu5Ac(a2-3)Gal(b1-3)GalNAc
# Outline: as §1
# [13] = target: Neu5Ac(a2-3)Gal(b1-3)GlcNAc(b1-2)Man(a1-3)[Neu5Ac(a2-3)Gal(b1-3)GlcNAc(b1-2)Man(a1-6)]Man(b1-4)GlcNAc(b1-4)GlcNAc
# Outline: as §1
# [14] = target: Neu5Ac(a2-3)Gal(b1-4)GlcNAc(b1-2)[Neu5Ac(a2-3)Gal(b1-4)GlcNAc(b1-6)]Man(a1-6)[Neu5Ac(a2-3)Gal(b1-4)GlcNAc(b1-2)Man(a1-3)]Man(b1-4)GlcNAc(b1-4)GlcNAc
# Outline: as §1
# [15] = target: Neu5Ac(a2-3)Gal(b1-4)GlcNAc(b1-3)Gal(b1-4)GlcNAc
# Outline: as §1
# [16] = target: Neu5Ac(a2-3)Gal(b1-4)GlcNAc(b1-3)Gal(b1-4)GlcNAc(b1-3)Gal(b1-4)GlcNAc(b1-2)Man(a1-3)[Neu5Ac(a2-3)Gal(b1-4)GlcNAc(b1-3)Gal(b1-4)GlcNAc(b1-3)Gal(b1-4)GlcNAc(b1-2)Man(a1-6)]GalNAc
# Outline: as §1
# [17] = target: Neu5Ac(a2-6)Gal(b1-4)GlcNAc(b1-2)Man(a1-3)[GlcNAc(b1-4)][Neu5Ac(a2-6)Gal(b1-4)GlcNAc(b1-2)Man(a1-6)]Man(b1-4)GlcNAc(b1-4)GlcNAc
# Outline: as §1
# [18] = target: Neu5Ac(a2-6)Gal(b1-4)GlcNAc(b1-2)[Neu5Ac(a2-6)Gal(b1-4)GlcNAc(b1-4)]Man(a1-3)[GlcNAc(b1-4)][Neu5Ac(a2-6)Gal(b1-4)GlcNAc(b1-4)Man(a1-6)]Man(b1-4)GlcNAc(b1-4)GlcNAc
# Outline: as §1
# [19] = target: Neu5Ac(a2-6)Gal(b1-4)GlcNAc6S
# Outline: as §1
# [20] = target: Neu5Ac(a2-8)Neu5Ac(a2-8)Neu5Ac(a2-3)Gal(b1-4)Glc
# Outline: as §1
binder,measurement,setting,value
GS13971A-bth-447-22-447 (Bacteroides thetaiotaomicron) (protein) EDVDNERSKGMFSASQSGFSTIEVYDLGPLNKIDLSIAKAGLEDTGGTVTFSVEQSLLDSLNNADGTSYQLLPPECYTIENATYSVSPGGDRRVTGGSLVYDPHKIYNLCGFDELKYVLPLRVSSTGTPMNSDRTATLYGFIVKEAIVRLASTGGDFVVEGGTTTSPMNLDTEISFENEWDLTTSFATKGADYVDNYNSANSTYYIPLPSDFYTLPDVTIAKGKTTGGSAISLLGETLPPGNYLLPVSLGGLSGQGDASINIDKETVANYFVIKQGGPINRDHWTVTANTEEKTGEVSAAYPHNGQTISLIDGEINTFWHSKWQGGEVAPPYEIILDMGKENSVSQLGLIARQNALTSMNLEIYAGDDGETWNLIGKYFFDGSIKTEQMVPVKACDARWIRIYIPTLGSGSSVGHLAEIYVYGTDK,glycan array binding signal (z-score),[1],2.92
same,glycan array binding signal (z-score),[2],5.75
same,glycan array binding signal (z-score),[3],-0.217
same,glycan array binding signal (z-score),[4],0.028
same,glycan array binding signal (z-score),[5],-0.782
same,glycan array binding signal (z-score),[6],-0.725
same,glycan array binding signal (z-score),[7],2.94
same,glycan array binding signal (z-score),[8],2.1
same,glycan array binding signal (z-score),[9],0.252
same,glycan array binding signal (z-score),[10],-0.859
same,glycan array binding signal (z-score),[11],-0.36
same,glycan array binding signal (z-score),[12],0.032
same,glycan array binding signal (z-score),[13],-0.673
same,glycan array binding signal (z-score),[14],1.47
same,glycan array binding signal (z-score),[15],1.45
same,glycan array binding signal (z-score),[16],2.81
same,glycan array binding signal (z-score),[17],0.18
same,glycan array binding signal (z-score),[18],-1.25
same,glycan array binding signal (z-score),[19],-1.24
same,glycan array binding signal (z-score),[20],1.11

# — the supplement of paper PMC8728848
